± gives the standard deviation of the averaged measurements.

Assay [1] deals with DLD1. Kind of assay: cell viability (CellTiter-Glo) relative to plate median (fraction of plate median); higher = more viable cells. Particulars: 5 µM; treatment time 24 h; reporter: 7TFP. Put shortly: (§1)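 On parallel plates, a Tecan F500 reader recorded either firefly luciferase or CellTiterGlo luminescence. The plates held colorectal cancer cells stably transduced with lentiviral TCF/Wnt firefly luciferase reporters (7TFP or TCF4/Wnt), seeded in 384-well format and treated 24 h later with library compounds at a final 5 µM for 24 h. Per-well signals were normalised to the plate median (webcellHTS2, additive, no log transformation), and two independent replicates were averaged.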
A general note: Cellular ATP, detected with luciferase, serves as a proxy for viable cell number.

In another assay the test system is HCT116. The description is as above. Particulars: 5 µM; treatment time 24 h; reporter: TCF4/Wnt. Put shortly: as §1
For assay [2], the system named is SW480. The description is as above. Particulars: 5 µM; treatment time 24 h; reporter: 7TFP. Put shortly: as §1
Assay [3] relates to DLD1. Kind of assay: TCF/Wnt firefly luciferase reporter signal relative to plate median (fraction of plate median); higher = higher Wnt reporter signal. As to conditions: 5 µM; treatment time 24 h; reporter: 7TFP. A digest of the protocol: as §1
In general terms: In a reporter assay the amount or activity of a reporter protein is the signal.

The test system of assay [4] is SW480. Described as above. Particulars: 5 µM; treatment time 24 h; reporter: 7TFP. Put shortly: as §1

For the molecule `CC1/C(=N/O)C[C@@H]2C[C@H]1C2(C)C` (stereo not given in full), the results for the cell viability in the assay with DLD1 [1], in the assay with HCT116 and in the assay with SW480 [2] were 1.07 ± 0.014, 1.09 ± 0.014 and 1.02 ± 0.037, respectively. Moreover, the “TCF/Wnt firefly luciferase reporter signal” value in the assay with DLD1 [3] is 1.08 ± 0.042; in the assay with SW480 [4] it was 0.919 ± 0.17.
On the same counts, the results for `CN(C)CCCN1c2ccccc2Sc2ccc(Cl)cc21` are 1.02 ± 0.054, 0.957 ± 0.047, 1.09 ± 0.14, 0.928 ± 0.12 and 0.821 ± 0.13.
Regarding `CC(C)(Oc1ccc(CCNC(=O)c2ccc(Cl)cc2)cc1)C(=O)O`, the values for the cell viability in the assay with DLD1 [1], in the assay with HCT116 and in the assay on SW480 [2] were 1.05 ± 0.014, 1.06 ± 0.064 and 1 ± 0.069, respectively. Besides, the figures for the “TCF/Wnt firefly luciferase reporter signal” value in the assay with DLD1 [3] and in the assay on SW480 [4] were 0.919 ± 0.016 and 0.986 ± 0.02, respectively.
In the same order, the values of `CO[C@H]1O[C@H](CO)C(O[C@@H]2OC(C(=O)O)[C@@H](O[C@H]3O[C@H](COS(=O)(=O)O)C(O[C@@H]4OC(C(=O)O)[C@@H](O[C@H]5O[C@H](CO)C(O[C@@H]6OC(C(=O)O)[C@@H](O[C@H]7O[C@H](COS(=O)(=O)O)C(O[C@@H]8OC(C(=O)O)=C[C@H](O)C8OS(=O)(=O)O)[C@H](O)[C@H]7NC(C)=O)[C@H](O)[C@H]6O)[C@H](O)[C@H]5NC(C)=O)[C@H](O)[C@H]4O)[C@H](O)[C@H]3NC(C)=O)[C@H](O)[C@H]2O)[C@H](O)[C@H]1NC(C)=O` (stereo not given in full) are 0.988 ± 0.032, 1.05 ± 0.1, 1.025 ± 0.0071, 0.977 ± 0.2 and 0.98 ± 0.043.
In the case of `O=C1OC2(c3ccc(O)cc3Oc3cc(O)ccc32)c2ccccc21`, the cell viability in the assay on DLD1 [1] turned out to be 1.01 ± 0.047; in the assay on HCT116 it was 0.9885 ± 0.0064; in the assay with SW480 [2], 1 ± 0.011. Further, the “TCF/Wnt firefly luciferase reporter signal” value was 1.11 ± 0.085 in the assay with DLD1 [3] and 1.07 ± 0.028 in the assay on SW480 [4].
In the same order, the values of `CC(C)[N+]1(C)[C@@H]2CC[C@H]1C[C@@H](OC(=O)C(CO)c1ccccc1)C2` (stereo not given in full) are 1.02 ± 0.13, 0.989 ± 0.16, 0.953 ± 0.065, 1 ± 0.013 and 0.935 ± 0.076.
Turning to `CC(=O)OCC(=O)[C@@]12OC3(CCCC3)O[C@@H]1C[C@H]1[C@@H]3CCC4=CC(=O)C=C[C@]4(C)[C@@]3(F)[C@@H](O)C[C@@]12C`, the cell viability was 0.985 ± 0.021 with DLD1 [1], 0.896 ± 0.16 in the assay on HCT116 and 0.965 ± 0.023 in the assay on SW480 [2]. For the same molecule, the figures for the “TCF/Wnt firefly luciferase reporter signal” value in the assay on DLD1 [3] and with SW480 [4] were 0.82 ± 0.093 and 0.771 ± 0.28, respectively.
In the same order, the values of `COC1C(OC(C)=O)C(C)OC(OC2C(Oc3cccc4c(OC(C)=O)c5c(=O)oc6ccc(C)c7c(=O)oc(c34)c5c67)OC(C)C(OC(C)=O)C2OC(C)=O)C1OC(C)=O` (stereo not given) [Chartreusin-pentaacetate] are 0.99 ± 0.028, 1.04 ± 0.14, 0.932 ± 0.03, 1.095 ± 0.0071 and 1.1 ± 0.11.
On the same counts, the results for `Cc1c(NC(C)C)c(=O)n(-c2ccccc2)n1C` are 1.01 ± 0.014, 1.05 ± 0.15, 1.03 ± 0.045, 0.95 ± 0.21 and 0.942 ± 0.0014.
On the same counts, the results for `CC1(C)C(=O)CC[C@@]2(C)C1C[C@@H](O)[C@@]1(C)C3=CC(=O)O[C@@H](c4ccoc4)[C@]3(C)CCC21` (stereo not given in full) are 0.9595 ± 0.0035, 1.06, 0.969 ± 0.027, 0.937 ± 0.028 and 0.967 ± 0.013.
Regarding `Clc1ccccc1C(c1ccccc1)(c1ccccc1)n1ccnc1`, the cell viability in the assay on DLD1 [1] stood at 1.05 ± 0.089; with HCT116 it was 1 ± 0.11; with SW480 [2] it was 0.956 ± 0.0042. For the same molecule, the results for the “TCF/Wnt firefly luciferase reporter signal” value with DLD1 [3] and in the assay on SW480 [4] were 0.938 ± 0.086 and 1.08 ± 0.014, respectively.
As to `COc1cc(-c2coc3cc(OC)c(OC)c(OC)c3c2=O)cc(OC)c1OC`, the cell viability worked out at 1.04 ± 0.08 in the assay on DLD1 [1], 1.18 ± 0.14 in the assay on HCT116 and 1.07 ± 0.064 in the assay on SW480 [2]. The “TCF/Wnt firefly luciferase reporter signal” value with DLD1 [3] was 1.05 ± 0.1; in the assay on SW480 [4] it was 1.1 ± 0.028.
On the same counts, the results for `COc1cc2nc(N(C)CCCNC(=O)C3CCCO3)nc(N)c2cc1OC` (stereo not given) are 1.01 ± 0.12, 0.973 ± 0.053, 0.985 ± 0.035, 0.972 ± 0.069 and 0.905 ± 0.053.
Turning to `Nc1ccc(C(=O)O)c(O)c1`, the cell viability in the assay with DLD1 [1] is 1.01 ± 0.021; with HCT116, 1.06 ± 0.11; in the assay on SW480 [2] it was 0.989 ± 0.013. Further, the “TCF/Wnt firefly luciferase reporter signal” value in the assay on DLD1 [3] was 1.04 ± 0.057; in the assay with SW480 [4], 1.06 ± 0.1.
Take `CCCc1nn(C)c2c(=O)[nH]c(-c3cc(S(=O)(=O)N4CCN(C)CC4)ccc3OCC)nc12`: the cell viability was determined as 1 ± 0.067 in the assay on DLD1 [1], 0.981 ± 0.21 in the assay on HCT116 and 0.978 ± 0.013 in the assay with SW480 [2]. For the same molecule, the “TCF/Wnt firefly luciferase reporter signal” value with DLD1 [3] came to 1.02 ± 0.042; with SW480 [4] it was 1.09 ± 0.028.
